An excerpt weighted towards active compounds, which were near 1.8% of everything screened.
L3MBTL1 block – inhibitors of human L3MBTL1; Q9Y468; AlphaScreen L3MBTL1–H3K9me1 peptide binding; Potency, µM (titrated, usually from 57.1 µM), without a hit: at the highest dose activity, negative = inhibition, usual class: inhibitors; actives 0.66% (n = 230,000); further: on the % scale 0 is the no-effect control and ±100 the full control effect; nearly all actives have a fitted effect of over 60% in size
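L3MBTL1 50 nM + b-AHA-H3(1-15)K9me1 75 nM, 30 min RT; compound added, 30 min RT; streptavidin donor/Ni-chelate acceptor beads 10 ug/mL each final, 30 min RT dark; AlphaScreen read.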
HTT ATP protect – protects HTT-Q103 PC12 cells, measured by ATP; actives 0.14% (n = 230,000); Potency, µM (titrated, usually from 56.4 µM), for the others: cytoprotection (ATP increase), most hits filed as activators; PC12 HTT-Q103 induced, cytoprotection, ATP luminescence, 40 h; AID 1471; further: % of control where 0% means no effect; nearly all actives have a fitted effect of over 45% in size
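Cells were plated at 1500 per well in phenol red-free DMEM with 5% equine and 5% calf serum. Tebufenozide (100 nM final) and compounds were added, then ATPlite reagent, and luminescence was read.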
KDM4E inh – JMJD2E (human) inhibition. Potency, µM (highest dose often 57.1 µM), for inactives: at the highest dose activity change, negative = inhibition, hits mostly inhibitors. JMJD2E catalytic domain, FDH-coupled NADH fluorescence (FDH is formaldehyde dehydrogenase). actives 1.6% (n = 230,000). B2RXH2; active means well fitted inhibition curve with a large enough effect, not every such curve was filed as active; inconclusive means small, poorly fitted or top-dose-only effect, or another doubt; inactive means no such curve, though single readings can be large or run the other way;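 further: 0% = wells with enzyme and -100% = buffer wells without enzyme; nearly all actives have a fitted effect of over 50% in size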
HttQ103 aggreg – inhibitors of mutant huntingtin aggregate formation in PC12 cells. PC12 HttQ103-GFP aggregates, Acumen cytometry, 40 h. actives 1.1% (n = 220,000). Potency, µM (series often up to 46.1 µM), without a hit: top-dose activity change, negative = inhibition, hits mostly inhibitors; further: on the % scale 0 is the no-effect control and ±100 the full control effect; nearly all actives have a fitted effect of over 60% in size
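Using laser scanning cytometry, GFP-positive aggregates were counted after lysis of PC12 cells induced with 100 nM tebufenozide to express HTT exon 1 Q103–GFP. Compounds were tested in titration.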
An asterisk follows results filed as active; ? = inconclusive; · = no result given; [ ] = another dose, or the depositor's remark. Unless noted, the call rests on the fitted dose curve; in most records, active means well fitted curve in the direction sought with a large enough effect; inconclusive means small, poorly fitted or top-dose-only effect, or another doubt; inactive means no such curve, though single readings can be large; an effect the other way counts as inactive or inconclusive. Potency means the concentration at half of the fitted maximal effect.

SMILES	L3MBTL1 block	HTT ATP protect	KDM4E inh	HttQ103 aggreg
N#CCC(N)=C(C#N)C#N	-11%	·	7.9µM*	-19%
NC(N)=N[C@H](CCC(=O)O)C(=O)O	·	4%[1.9 µM]	·	·
CC(C)=CCC/C(C)=C/CO/N=C1/C[C@@H](O)[C@@H](O)[C@@H]2[C@@H]3C(=O)N([C@@H](C)c4ccccc4)C(=O)[C@H]3CC[C@H]12	·	-2%[10 µM]	·	·
C[C@H](NC(=O)/C(C#N)=C/c1ccc(O)c(O)c1)c1ccccc1	·	-10%	7.1µM*	·
O=S(=O)(Cc1ccccc1)c1nnnn1-c1ccccc1	·	?	6%	·
CC1=C(C(=O)OCc2ccc3c(c2)OCO3)C(c2ccc(F)cc2)NC(=O)N1 (stereo not drawn)	-4%	-38%	1%	1.4µM*
CCN1C(=O)[C@H]2[C@H]3[C@H](O)[C@H](O)C/C(=N/OC[C@@H](O)COCc4ccco4)[C@@H]3CC[C@@H]2C1=O	·	-9%[10 µM]	·	·
O=C(/C=C/c1ccco1)c1ccc(NC(=O)C23CC4CC(CC(C4)C2)C3)cc1	22µM*	-17%[10 µM]	32µM*	14%
COc1cccc2c(SCC(=O)N/N=C/c3ccc(O)c(O)c3)cc(C)nc12	-28%	·	16µM*	?
COC(=O)Cc1[nH]n(-c2nc3ccccc3s2)c(=O)c1C(C)=Nc1ccc(Cl)cc1	-12%	-8%[10 µM]	35µM*	-22%[9.22 µM]
CC(=O)N(O)CCCCCNC(=O)CCC(=O)N(O)CCCCCNC(=O)CCC(=O)N(O)CCCCCN	15%	?	22µM*	-6%
O=C(COC(=O)c1c2c(nc3ccccc13)/C(=C/c1ccco1)CC2)NC1CCCC1	4.5µM*	-12%[10 µM]	25µM*	16%
CCOc1ccc(NC(c2ccccn2)c2oc(CO)cc(=O)c2O)cc1 (stereo not drawn)	·	-92%	22µM*	14%
C=CCNc1ncnc2c1cnn2-c1ccc(C)cc1C	-5%	-5%[10 µM]	-16%	-27%
COc1ccc(C(=O)NNC(=S)NC(=O)c2cc(-c3ccccc3)nc3ccccc23)cc1	0%	?	?	28µM*
Cc1csc(NC(=O)CSc2nnc(-c3ccncc3)n2C)n1	8%	0%	1%	0.0008µM*
O=C(Nc1nc2ccc(S(=O)(=O)N3CCCCC3)cc2s1)c1ccncc1	-8%	-10%[10 µM]	-2%	3.5µM*
O=C(Nc1ccc(N2CCN(C(=O)c3ccccc3)CC2)c(Cl)c1)c1ccc(Br)o1	-10%	-69%	?	11µM*
CCN(CC)CCOCCOC(=O)C(CC)(CC)c1ccccc1 (tested in a mixture with another compound)	·	-28%	·	9%
O=C(O)CCCC/C=C\C[C@@H](O)/C=C/C=C/C=C\[C@@H](O)CCCC(=O)O	·	-18%	-8%	·
CC(C)CN1C(=S)SC(C)(C)C1n1oc(=O)n(-c2ccc(Cl)cc2)c1=O (stereo not drawn)	·	-25%	-7%	25µM*
Cc1ccc(S(=O)(=O)NC(C)C(=O)NC2CCCCCC2)cc1 (stereo not drawn)	-6%[11.4 µM]	-2%[0.074 µM]	-3%	0.89µM*
CCN(c1ccc(NS(=O)(=O)c2cc(Cl)ccc2Cl)cc1)C(C)C	?	1%[10 µM]	-12%	10µM*
Cc1ccc(S(=O)(=O)NC(=O)NC2CCCCC2)cc1	·	-21%	·	20%
O=C(O)c1ccccc1/C=N\N=C1c2ccccc2-c2ccccc21	·	1%[10 µM]	·	·
SMILES	L3MBTL1 block	HTT ATP protect	KDM4E inh	HttQ103 aggreg
CC(C(=O)N1c2ccccc2Sc2ccccc21)n1nnc(-c2cccs2)n1 (stereo not drawn)	·	-5%[10 µM]	4%	4µM*
O=C(c1ccccc1)N1CCN(Cc2c[nH]c3ccccc23)CC1	-2%	18%	9%	-31%
O=C(CSc1ncn[nH]1)c1cccc([N+](=O)[O-])c1	-3%	11%[10 µM]	7.9µM*	7%
CCCCCCCCCCCCCCCCCC(=O)O[C@H](CC(=O)O)C[N+](C)(C)C	·	6%[1.9 µM]	·	·
CCN(CC)c1nc(-c2ccccn2)nc(-c2ccccc2)c1C#N	-9%	-124%	4%	5µM*
CN(Cc1cccs1)c1ncnc2sccc12	4%	1%[10 µM]	-22%	3.2µM*
CC(=O)O[C@H]1C(=O)[C@@]2(C)C([C@H](OC(=O)c3ccccc3)[C@]3(O)C[C@H](OC(=O)[C@H](O)[C@@H](NC(=O)c4ccccc4)c4ccccc4)C(C)=C1C3(C)C)[C@]1(OC(C)=O)CO[C@@H]1C[C@@H]2O (stereo partly drawn)	·	-96%	4%	·
CC1(C)CC(=O)C(C(C2=C(O)CC(C)(C)CC2=O)c2ccc(Br)s2)C(=O)C1 (stereo not drawn)	2%	41%[10 µM]	20µM*	14%
CN1CCN(C(=O)CCCN2C(=O)/C(=C/c3ccc(Cl)cc3)SC2=S)CC1	-1%	·	·	·
